Measurements published in ChEMBL document CHEMBL3988442, “University of Dundee, Small-Polar-MMV Screening Library” (2021).
For some assays here: Measured potencies and affinities stand elsewhere.

Columns and labels:
Parameters in all cases: scale not given: direction of the effect not stated beside the values
[1] = molecular target: Protein translocase subunit SecA (Escherichia coli (strain K12)) (UniProt P10408); assay: Assay to Identify E. coli SecA ATPase Inhibitors; type: functional; settings: 30 µM
Chain of Protein translocase subunit SecA (Escherichia coli (strain K12)) (P10408 whole entry): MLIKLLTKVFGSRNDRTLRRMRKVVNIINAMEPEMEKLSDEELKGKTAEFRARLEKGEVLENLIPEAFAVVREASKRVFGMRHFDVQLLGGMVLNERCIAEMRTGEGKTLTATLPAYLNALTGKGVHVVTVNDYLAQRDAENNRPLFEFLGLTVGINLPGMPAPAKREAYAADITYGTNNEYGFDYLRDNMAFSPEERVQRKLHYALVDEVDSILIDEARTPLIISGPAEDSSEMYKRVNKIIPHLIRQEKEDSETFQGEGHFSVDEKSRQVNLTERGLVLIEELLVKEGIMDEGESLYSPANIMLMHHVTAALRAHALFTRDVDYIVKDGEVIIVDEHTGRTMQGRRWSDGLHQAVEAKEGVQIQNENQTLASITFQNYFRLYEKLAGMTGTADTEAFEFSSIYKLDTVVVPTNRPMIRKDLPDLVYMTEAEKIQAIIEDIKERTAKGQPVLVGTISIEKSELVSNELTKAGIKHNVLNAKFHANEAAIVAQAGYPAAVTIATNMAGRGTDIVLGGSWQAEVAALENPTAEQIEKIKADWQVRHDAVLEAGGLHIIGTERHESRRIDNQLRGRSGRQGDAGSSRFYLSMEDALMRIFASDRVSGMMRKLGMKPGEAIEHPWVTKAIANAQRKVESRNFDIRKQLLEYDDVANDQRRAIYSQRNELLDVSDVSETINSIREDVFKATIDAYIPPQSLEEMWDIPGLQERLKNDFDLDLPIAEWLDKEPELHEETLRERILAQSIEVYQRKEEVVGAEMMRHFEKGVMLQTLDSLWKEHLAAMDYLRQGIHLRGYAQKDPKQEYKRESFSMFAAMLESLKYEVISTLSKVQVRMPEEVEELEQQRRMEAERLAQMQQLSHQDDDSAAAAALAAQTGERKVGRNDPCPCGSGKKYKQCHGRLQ

[2] = molecular target: T1, Ubiquitin-activating enzyme e1, putative (Leishmania donovani (strain BPK282A1)) (UniProt E9BSI1); assay: Leishmania donovani Ubiquitin Activating Enzyme (LdE1); type: functional; settings: 30 µM
T1 sequence (whole entry): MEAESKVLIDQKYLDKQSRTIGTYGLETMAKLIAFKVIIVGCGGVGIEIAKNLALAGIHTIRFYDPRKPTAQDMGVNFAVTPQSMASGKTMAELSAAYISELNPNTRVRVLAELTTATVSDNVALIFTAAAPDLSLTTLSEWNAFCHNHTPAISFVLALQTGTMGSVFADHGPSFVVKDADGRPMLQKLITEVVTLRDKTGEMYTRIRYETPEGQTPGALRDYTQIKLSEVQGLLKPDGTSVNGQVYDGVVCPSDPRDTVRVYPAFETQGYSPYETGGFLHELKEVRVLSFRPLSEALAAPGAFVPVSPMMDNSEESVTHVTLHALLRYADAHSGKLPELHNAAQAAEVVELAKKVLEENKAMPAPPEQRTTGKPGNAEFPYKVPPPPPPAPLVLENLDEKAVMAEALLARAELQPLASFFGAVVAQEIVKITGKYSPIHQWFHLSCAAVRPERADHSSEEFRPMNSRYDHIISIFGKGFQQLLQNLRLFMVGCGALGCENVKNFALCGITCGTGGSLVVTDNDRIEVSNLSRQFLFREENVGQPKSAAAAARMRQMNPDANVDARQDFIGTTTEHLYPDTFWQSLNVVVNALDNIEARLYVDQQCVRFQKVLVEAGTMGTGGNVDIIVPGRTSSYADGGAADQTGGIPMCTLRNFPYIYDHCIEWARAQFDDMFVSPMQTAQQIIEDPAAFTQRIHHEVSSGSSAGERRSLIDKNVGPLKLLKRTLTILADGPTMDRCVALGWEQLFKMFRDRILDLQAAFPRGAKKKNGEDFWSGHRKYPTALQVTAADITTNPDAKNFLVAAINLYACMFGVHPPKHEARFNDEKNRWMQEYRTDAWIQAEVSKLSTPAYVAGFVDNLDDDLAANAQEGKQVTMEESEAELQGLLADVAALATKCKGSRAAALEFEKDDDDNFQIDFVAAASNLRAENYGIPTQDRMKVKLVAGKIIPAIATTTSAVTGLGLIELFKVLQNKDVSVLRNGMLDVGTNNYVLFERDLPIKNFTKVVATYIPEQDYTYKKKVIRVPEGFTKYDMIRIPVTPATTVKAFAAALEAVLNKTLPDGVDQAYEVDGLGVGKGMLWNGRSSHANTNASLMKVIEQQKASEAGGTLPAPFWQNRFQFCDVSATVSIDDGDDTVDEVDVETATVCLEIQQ

[3] = molecular target: AMP-activated protein kinase, AMPK (Homo sapiens) (UniProt P54646+O43741+P54619+Q9UGJ0+Q9Y478+Q13131+Q9UGI9); assay: AMP-dependent Kinase enzyme assay. An in vitro enzyme assay that detects ADP turnover that is directly proportional to AMPK activity. This uses naive AMPK that is activated during the assay with MK-8722; type: functional; settings: 30 µM
[4] = molecular target: Sialic acid-binding Ig-like lectin 9 (Homo sapiens) (UniProt Q9Y336); assay: Hs-Siglec9 ALPHAscreen SOP 20170721; settings: 10 µM
Chain of Sialic acid-binding Ig-like lectin 9 (Homo sapiens) (Q9Y336 whole entry): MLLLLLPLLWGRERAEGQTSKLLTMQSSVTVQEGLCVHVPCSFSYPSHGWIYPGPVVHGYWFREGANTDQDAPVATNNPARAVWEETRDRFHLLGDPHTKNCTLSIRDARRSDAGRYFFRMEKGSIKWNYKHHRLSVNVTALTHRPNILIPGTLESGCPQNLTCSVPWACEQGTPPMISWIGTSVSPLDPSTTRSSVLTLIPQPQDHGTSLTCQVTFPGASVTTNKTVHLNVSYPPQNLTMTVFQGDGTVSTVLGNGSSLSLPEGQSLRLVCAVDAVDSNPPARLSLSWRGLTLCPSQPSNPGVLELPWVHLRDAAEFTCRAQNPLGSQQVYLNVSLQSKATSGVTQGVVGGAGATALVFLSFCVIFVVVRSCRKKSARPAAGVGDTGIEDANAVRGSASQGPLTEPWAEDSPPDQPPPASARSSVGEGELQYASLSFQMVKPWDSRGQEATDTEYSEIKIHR

Trypanosoma cruzi = assay: Trypanosoma cruzi phosphomannomutase and mannose-1-phosphate guanylyltransferase assay; type: functional; settings: 10 µM
[5] = molecular target: T2, Arginase-2, mitochondrial (Homo sapiens) (UniProt P78540); assay: in vitro enzyme assay to detect the production of urea directly proportional to the activity of Arginase II; type: functional; settings: 33.3 µM; also: in the data most compounds retested in dose-response had high values
T2 sequence (whole entry): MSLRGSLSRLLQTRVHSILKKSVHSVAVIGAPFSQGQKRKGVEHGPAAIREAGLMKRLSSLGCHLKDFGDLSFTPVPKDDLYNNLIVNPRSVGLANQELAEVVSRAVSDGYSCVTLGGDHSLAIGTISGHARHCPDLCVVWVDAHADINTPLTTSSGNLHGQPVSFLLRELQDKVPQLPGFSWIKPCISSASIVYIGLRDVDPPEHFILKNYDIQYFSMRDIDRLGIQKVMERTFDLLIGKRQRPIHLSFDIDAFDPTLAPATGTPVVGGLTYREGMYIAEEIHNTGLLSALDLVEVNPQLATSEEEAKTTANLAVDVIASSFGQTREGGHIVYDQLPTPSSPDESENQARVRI

[6] = molecular target: T3, Proteasome subunit beta (Trypanosoma cruzi) (UniProt O96673); assay: Trypanosoma cruzi proteasome chymotrypsin-like activity (TcProtChymo) assay.; also: in the data most compounds retested in dose-response had high values; type: functional; settings: 9.37 µM
T3 sequence (whole entry): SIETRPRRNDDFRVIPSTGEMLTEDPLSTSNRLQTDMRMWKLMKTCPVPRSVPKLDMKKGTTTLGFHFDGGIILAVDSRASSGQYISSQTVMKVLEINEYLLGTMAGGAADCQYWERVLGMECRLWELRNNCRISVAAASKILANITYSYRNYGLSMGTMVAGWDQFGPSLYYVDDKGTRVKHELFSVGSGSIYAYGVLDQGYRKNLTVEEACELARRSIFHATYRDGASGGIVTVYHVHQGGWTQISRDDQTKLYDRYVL

Homo sapiens = species: Homo sapiens; assay: To identify inhibition of the IFN signalling (Jak-Stat) pathway via expression of an eGFP reporter gene under the control of an IFN-stimulated response element (ISRE) containing MxA promoter.; type: functional; settings: 30 µM
[7] = molecular target: T4, Tyrosyl-tRNA synthetase, putative (Trypanosoma cruzi (strain CL Brener)) (UniProt Q4DSP6); assay: Trypanosoma cruzi tyrosyl tRNA synthetase (TcYRS) _High Tyrosine SOP; type: functional; settings: 30 µM; also: in the data most compounds retested in dose-response had high values
T4 sequence (whole entry): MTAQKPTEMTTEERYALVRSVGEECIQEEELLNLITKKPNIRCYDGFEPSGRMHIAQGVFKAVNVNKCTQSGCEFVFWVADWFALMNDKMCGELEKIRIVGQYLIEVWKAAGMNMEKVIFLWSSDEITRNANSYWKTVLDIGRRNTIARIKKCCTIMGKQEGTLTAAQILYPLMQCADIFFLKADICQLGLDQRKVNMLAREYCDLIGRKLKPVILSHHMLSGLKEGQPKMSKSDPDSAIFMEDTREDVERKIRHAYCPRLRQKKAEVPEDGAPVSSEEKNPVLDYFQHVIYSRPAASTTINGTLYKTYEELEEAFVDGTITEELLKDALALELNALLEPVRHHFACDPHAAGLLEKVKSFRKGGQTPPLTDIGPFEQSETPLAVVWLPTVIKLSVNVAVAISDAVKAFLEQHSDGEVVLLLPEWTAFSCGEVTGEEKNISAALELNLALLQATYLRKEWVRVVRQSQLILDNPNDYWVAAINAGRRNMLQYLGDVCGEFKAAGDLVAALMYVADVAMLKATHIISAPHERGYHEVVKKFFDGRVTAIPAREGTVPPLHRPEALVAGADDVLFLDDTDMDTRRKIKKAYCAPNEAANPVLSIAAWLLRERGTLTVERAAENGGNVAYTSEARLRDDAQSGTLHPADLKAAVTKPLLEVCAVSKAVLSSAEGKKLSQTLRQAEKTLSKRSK

[8] = molecular target: T4, Tyrosyl-tRNA synthetase, putative (Trypanosoma cruzi (strain CL Brener)); assay: Trypanosoma cruzi tyrosyl tRNA synthetase (TcYRS) SOP; type: functional; settings: 30 µM
[9] = molecular target: Chromo domain-containing protein 1 (Saccharomyces cerevisiae (strain ATCC 204508 / S288c) (Baker's yeast)) (UniProt P32657); assay: ScCHD-1 Enzyme Inhibition Assay; type: functional; settings: 30 µM; also: in the data most compounds retested in dose-response had high values
Chain of Chromo domain-containing protein 1 (Saccharomyces cerevisiae (strain ATCC 204508 / S288c) (Baker's yeast)) (P32657 whole entry, the tested form may be a part): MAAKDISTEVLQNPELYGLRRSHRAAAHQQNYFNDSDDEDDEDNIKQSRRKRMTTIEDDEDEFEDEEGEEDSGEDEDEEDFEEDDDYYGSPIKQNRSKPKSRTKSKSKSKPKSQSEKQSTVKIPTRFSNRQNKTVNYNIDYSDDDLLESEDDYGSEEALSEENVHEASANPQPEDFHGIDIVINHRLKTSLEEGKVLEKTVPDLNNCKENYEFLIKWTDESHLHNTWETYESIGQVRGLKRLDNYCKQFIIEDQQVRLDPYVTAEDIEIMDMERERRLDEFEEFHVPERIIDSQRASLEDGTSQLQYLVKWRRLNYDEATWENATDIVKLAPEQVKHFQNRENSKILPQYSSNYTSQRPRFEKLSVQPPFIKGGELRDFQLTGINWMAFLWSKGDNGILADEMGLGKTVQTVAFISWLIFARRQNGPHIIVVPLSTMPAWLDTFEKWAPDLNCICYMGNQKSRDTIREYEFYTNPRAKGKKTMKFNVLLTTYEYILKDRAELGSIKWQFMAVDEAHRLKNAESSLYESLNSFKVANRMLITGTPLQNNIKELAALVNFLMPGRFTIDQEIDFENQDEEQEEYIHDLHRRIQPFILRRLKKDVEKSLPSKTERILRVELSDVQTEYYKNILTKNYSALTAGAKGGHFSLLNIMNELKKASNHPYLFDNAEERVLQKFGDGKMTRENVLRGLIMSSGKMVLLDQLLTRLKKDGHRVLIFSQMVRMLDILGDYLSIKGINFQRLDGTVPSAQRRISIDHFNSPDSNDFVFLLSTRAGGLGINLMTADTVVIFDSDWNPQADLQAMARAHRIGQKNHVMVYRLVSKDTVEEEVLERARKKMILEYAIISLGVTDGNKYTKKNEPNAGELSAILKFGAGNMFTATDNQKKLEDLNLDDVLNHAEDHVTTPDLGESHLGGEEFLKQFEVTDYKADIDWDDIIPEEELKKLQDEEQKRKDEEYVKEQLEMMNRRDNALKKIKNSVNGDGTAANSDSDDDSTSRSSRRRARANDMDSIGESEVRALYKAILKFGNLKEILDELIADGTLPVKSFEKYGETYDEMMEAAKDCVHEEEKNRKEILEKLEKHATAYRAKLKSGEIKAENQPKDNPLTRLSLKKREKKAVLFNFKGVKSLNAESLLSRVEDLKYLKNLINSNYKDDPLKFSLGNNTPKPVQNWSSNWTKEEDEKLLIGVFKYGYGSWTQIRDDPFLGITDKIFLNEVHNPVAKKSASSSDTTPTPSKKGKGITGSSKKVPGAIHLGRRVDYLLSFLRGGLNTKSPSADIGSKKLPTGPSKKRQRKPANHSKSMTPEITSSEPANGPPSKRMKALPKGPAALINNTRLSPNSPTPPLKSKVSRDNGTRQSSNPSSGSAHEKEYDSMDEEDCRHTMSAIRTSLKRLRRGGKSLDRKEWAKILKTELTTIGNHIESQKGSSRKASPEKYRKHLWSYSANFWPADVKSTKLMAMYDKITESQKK

Compound	Percent Effect [1] [%]	Percent Effect [2] [%]	Percent Effect [3] [%]	Percent Effect [4] [%]	Percent Effect (Trypanosoma cruzi) [%]	Percent Effect [5] [%]	Percent Effect [6] [%]	Percent Effect (Homo sapiens) [%]	Percent Effect [7] [%]	Percent Effect [8] [%]	Percent Effect [9] [%]
Cc1nc(CN2C(=O)CCC23CCN(c2ncccn2)CC3)cs1	-1.55	16	-2.28	4.1	5.02	-54.7	19.3	-8.11	5.21	5	-8.28
O=C(NC1(c2cccc(F)c2)CCOCC1)c1ccccn1	-5.05	2.6	-0.416	0.357	-4.03	2.76	0.499	14.4	-6.45	-6.17	2.74
O=C(c1ccoc1)N1CC[C@H]2OCC[C@@]2(COc2ncccc2F)C1	-6.18	18.9	-5.57	25.4	3.23	2.73	6.78	-2.11	4.3	21	-7.11
CC(C(=O)NCc1ccnc(Oc2ccc(F)cc2)c1)n1cncn1 (stereo not given)	-3.42	-54	-1.15	7.66	3.86	4.29	9.31	0.85	4.76	14.6	-1.39
CN(C)C(=O)CNC(=O)CCn1ncc2c(Cl)cccc21	-5.52	4	2.92	1.65	3.73	-7.57	14.1	16.1	2.12	7.69	-12.3
Cc1nnc2n1CCN(C(=O)c1cc(Cl)c(Cl)n1C)C2	-1.98	5.26	-1.75	6.76	2.63	-1.53	0.501	-1.85	-1.47	7.32	-1.57
COCC(NC(=O)c1cc[nH]n1)c1cccc(C(F)(F)F)c1 (stereo not given)	-5.2	16.4	-2.13	16	3.92	0.455	6.03	15.4	4.3	7.5	-5.07
CC(NC(=O)CCOc1ccccc1Cl)c1nnc2n1CCC2 (stereo not given)	-2.36	10.8	-3.16	-0.604	6.51	-2	5.77	6.7	5.42	16.1	-6.83
Clc1ccccc1CN1CCc2nc(C3CCCCN3)ncc2C1 (stereo not given)	-3.32	-8	4.19	5.09	8.46	-1.17	5.55	-13.2	5.32	3.85	-2.09
CNS(=O)(=O)c1cccc(CNc2cc(C(F)(F)F)ccn2)c1	-7.14	5.41	12.6	-1.96	-6.13	5.21	0.54	38.2	4.43	3.7	-1.45
